From PubChem BioAssay
Potency and affinity values are given separately. Records with an inconclusive call do not appear. Unmarked numbers belong to inactive results. Active and inactive are the calls of the source. How the calls were made is not given here.

Experiment: non-specific cell cytotoxicity, dose response, cytotoxicity control for PAX8 inhibitor project, plate reader, dry powder samples (AID 743021)
Conditions: cell line, non-specific cytotoxicity counter-screen; series mostly up to 35 µM; activity change, negative = cytotoxicity: at the top concentration
In the case of `O=C(CCS(=O)(=O)c1ccccc1)Nc1nc2ccc(F)cc2s1`, the outcome is reported as “inactive”.
With `C[C@@H]1CCCCO[C@@H](CN(C)Cc2ccc(C(F)(F)F)cc2)[C@H](C)CN([C@@H](C)CO)C(=O)c2cc(NS(=O)(=O)c3ccc(Cl)cc3)ccc2O1` the “activity change, negative = cytotoxicity” value was -4.99%.
For `COc1ccc2c3c([nH]c2c1)[C@@H](CO)N(C(=O)Nc1cccc(F)c1)CC31CCN(S(=O)(=O)c2cccc(C)c2)CC1`, the “activity change, negative = cytotoxicity” value was -6.99%.
In the case of `C[C@@H]1CN([C@@H](C)CO)C(=O)c2cc(NC(=O)CCC(F)(F)F)ccc2O[C@@H](C)CCCCO[C@H]1CN(C)Cc1ccc(C(F)(F)F)cc1`, the “activity change, negative = cytotoxicity” value is reported as -7.88%.
For `C[C@H](CO)N1C[C@H](C)[C@H](CN(C)CC2CCCCC2)OCCCC[C@H](C)Oc2ccc(NC(=O)Nc3ccccc3)cc2C1=O`, the “activity change, negative = cytotoxicity” value was -25.9%.
For `O=C(CN1C(=O)c2ccccc2S1(=O)=O)c1ccc(Cl)cc1Cl`, the outcome was “inactive”.
In the case of `CCN(CC)CCCNc1nc2ccccc2c2[nH]c3ccc(OC)cc3c12`, the “activity change, negative = cytotoxicity” value is reported as 6.11%.
With `Cc1ccc(S(=O)(=O)N(C)C[C@@H]2Oc3ccc(NC(=O)Nc4ccc(C(F)(F)F)cc4)cc3CC(=O)N([C@@H](C)CO)C[C@@H]2C)cc1` the “activity change, negative = cytotoxicity” value was 9.03%.
In the case of `CN(C)CCCN(C(=O)CCOc1ccccc1)c1nc2c(F)cccc2s1`, the “activity change, negative = cytotoxicity” value is reported as 38.1%.
For `O=c1ccc2ccccc2c2ccccc12`, the “activity change, negative = cytotoxicity” value was 12.9%.
For `COc1ccc(C#Cc2ccc([C@H]3[C@@H](CO)N4CCCCN(C(=O)Nc5ccccc5)C[C@H]34)cc2)cc1`, the “activity change, negative = cytotoxicity” value was -2.46% [at 15 µM].
With `COc1ccc(-c2cc(C(F)(F)F)nc(S(=O)(=O)CCCC(=O)Nc3cc(C)on3)n2)cc1OC` the “activity change, negative = cytotoxicity” value was 8.08%.
For `C[C@H]1CCCCO[C@@H](CN(C)Cc2ccncc2)[C@@H](C)CN([C@@H](C)CO)C(=O)c2cc(NC(=O)Nc3ccc(C(F)(F)F)cc3)ccc2O1`, the “activity change, negative = cytotoxicity” value was 11.8%.
For `C[C@@H]1CN([C@H](C)CO)C(=O)c2cc(NC(=O)Cc3ccccc3)ccc2O[C@@H](C)CCCCO[C@H]1CN(C)Cc1ccc(C(F)(F)F)cc1`, the “activity change, negative = cytotoxicity” value was -9.65%.
In the case of `O=C(C1CCC1)N1CCCCN2[C@H](CO)[C@H](c3ccc(-c4cccc(F)c4)cc3)[C@H]2C1`, the “activity change, negative = cytotoxicity” value is reported as -21.1%.
For `Cn1c(=O)[nH]c(=O)c2c1nc([N+](=O)[O-])n2Cc1ccccc1`, the “activity change, negative = cytotoxicity” value was 53.7%.
For `C[C@H]1CCCCO[C@H](CN(C)C(=O)Nc2ccc(C(F)(F)F)cc2)[C@@H](C)CN([C@@H](C)CO)C(=O)c2cc(NS(=O)(=O)c3cccs3)ccc2O1`, the “activity change, negative = cytotoxicity” value was -10.2%.
In the case of `COc1cc(/C=C/C(=O)N2CCC=CC2=O)cc(OC)c1OC`, the “activity change, negative = cytotoxicity” value is reported as 64.5%.
For `C[C@@H]1CN([C@@H](C)CO)C(=O)c2cc(N(C)C)ccc2O[C@@H](C)CCCCO[C@H]1CN(C)S(=O)(=O)c1ccc(F)cc1`, the “activity change, negative = cytotoxicity” value was -3.62%.
With `C[C@H](CO)N1C[C@H](C)[C@@H](CN(C)S(=O)(=O)c2ccc(Cl)cc2)OCCCC[C@H](C)Oc2ccc(NS(=O)(=O)c3ccc(F)cc3)cc2C1=O` the “activity change, negative = cytotoxicity” value was -13.7%.
With `COc1ccccc1NC(=O)N1CCCCN2[C@H](C1)[C@@H](c1ccc(-c3cccc(C#N)c3)cc1)[C@@H]2CO` the “activity change, negative = cytotoxicity” value was 1.51%.
For `COc1ccc(NC(=O)Nc2ccc3c(c2)C(=O)N([C@@H](C)CO)C[C@@H](C)[C@@H](CN(C)Cc2ccc(C(F)(F)F)cc2)O3)cc1`, the “activity change, negative = cytotoxicity” value was 47.2% [at 16 µM].
In the case of `C=C(C)c1cccc(C(C)(C)NC(=O)N2CCN(c3ccccc3OC)CC2)c1`, the “activity change, negative = cytotoxicity” value is reported as -33.1%.
In the case of `Cc1ccc(S(=O)(=O)Nc2ccc3c(c2)C(=O)N([C@H](C)CO)C[C@H](C)[C@@H](CN(C)S(=O)(=O)c2ccc(F)cc2)OCCCC[C@H](C)O3)cc1`, the “activity change, negative = cytotoxicity” value is reported as -8.14%.
With `COc1ccc(S(=O)(=O)Nc2ccc3c(c2)C(=O)N([C@H](C)CO)C[C@H](C)[C@H](CN(C)S(=O)(=O)c2ccc(F)cc2)OCCCC[C@H](C)O3)cc1` the “activity change, negative = cytotoxicity” value was -22.6%.
In the case of `COc1cccc(-c2ccc3c(c2)[C@@H]2[C@@H](CCN2S(=O)(=O)c2ccccc2C)[C@H](CO)N3C)c1`, the “activity change, negative = cytotoxicity” value is reported as -3.34% [at 30 µM].
For `C[C@H]1CCCCO[C@H](CN(C)Cc2ccc(C(F)(F)F)cc2)[C@@H](C)CN([C@@H](C)CO)C(=O)c2cc(NC(=O)Nc3ccc(F)cc3)ccc2O1`, the “activity change, negative = cytotoxicity” value was 7.85%.
In the case of `C[C@H]1CN([C@@H](C)CO)S(=O)(=O)c2ccc(C#Cc3ccccc3F)cc2O[C@H]1CN(C)C(=O)c1ccc2c(c1)OCO2`, the “activity change, negative = cytotoxicity” value is reported as -5.86%.
In the case of `CC(C)(C)c1nnc(NC(=O)CCS(=O)(=O)c2ccccc2)s1`, the outcome is reported as “inactive”.
With `C[C@@H]1CCCCO[C@@H](CN(C)Cc2ccncc2)[C@H](C)CN([C@@H](C)CO)C(=O)c2cc(NC(=O)Nc3ccc(C(F)(F)F)cc3)ccc2O1` the “activity change, negative = cytotoxicity” value was -5.28%.
For `C[C@@H]1CCCCO[C@H](CN(C)C(=O)c2ccccc2)[C@H](C)CN([C@@H](C)CO)C(=O)c2cc(NC(=O)Nc3ccc(C(F)(F)F)cc3)ccc2O1`, the “activity change, negative = cytotoxicity” value was 9.87%.
In the case of `C[C@@H]1CCCCO[C@H](CN(C)C(=O)Cc2ccccc2)[C@@H](C)CN([C@@H](C)CO)C(=O)c2cc(NS(=O)(=O)c3ccc(Cl)cc3)ccc2O1`, the “activity change, negative = cytotoxicity” value is reported as 0.008%.
With `C[C@H]1CN([C@@H](C)CO)S(=O)(=O)c2ccc(C#Cc3ccncc3)cc2O[C@@H]1CN(C)C(=O)Nc1ccc2c(c1)OCO2` the “activity change, negative = cytotoxicity” value was -8.23%.
In the case of `Oc1ccc(C[C@H]2CNC(=S)N2CC2CCCN2C[C@H](Cc2ccc(O)cc2)N2C[C@H](Cc3ccccc3)N(CC3CCCCCC3)C2=S)cc1` (stereo partly specified), the “activity change, negative = cytotoxicity” value is reported as -13.8%.
For `C[C@@H]1CCCCO[C@H](CN(C)Cc2ccncc2)[C@H](C)CN([C@H](C)CO)C(=O)c2cc(NC(=O)Nc3ccc(C(F)(F)F)cc3)ccc2O1`, the “activity change, negative = cytotoxicity” value was 10.9%.
With `O=S(=O)(c1ccccc1F)N1CC[C@@H]2[C@H](CO)Nc3ccc(C4=CCCCC4)cc3[C@@H]21` the “activity change, negative = cytotoxicity” value was -8.83%.
